Assay outcomes deposited in PubChem by NMMLSC.
Rows were chosen to be rich in hits. Some 1.2% of all compounds tested hit in one or more screens of this group.
Avidin fluor – compound fluoresces at 488/530 nm on avidin beads; fluorescence (KMESF) at 10 µM; compound fluorescence 488/530 nm, flow cytometry; hits give high values; 0.38% of 220,000 active; AID 1775; in the data active means fluorescence above about 47
RGS7-Gao – regulators of human RGS7-Galphao interaction; P09471; Multiplexed bead flow cytometry, RGS7-Galphao binding; actives lie on both sides; binding response (% of control), % at 10 µM; 0.35% of 220,000 active; AID 1439; in the data active means binding response below about 49% or above about 150%; inconclusive means no clear call, values can overlap the other calls; inactive means in between;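 further: fluorescent Galphao held in activated GDP-AlF4 state binding bead-coupled RGS7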
Target sequence (P09471 whole entry, looked up): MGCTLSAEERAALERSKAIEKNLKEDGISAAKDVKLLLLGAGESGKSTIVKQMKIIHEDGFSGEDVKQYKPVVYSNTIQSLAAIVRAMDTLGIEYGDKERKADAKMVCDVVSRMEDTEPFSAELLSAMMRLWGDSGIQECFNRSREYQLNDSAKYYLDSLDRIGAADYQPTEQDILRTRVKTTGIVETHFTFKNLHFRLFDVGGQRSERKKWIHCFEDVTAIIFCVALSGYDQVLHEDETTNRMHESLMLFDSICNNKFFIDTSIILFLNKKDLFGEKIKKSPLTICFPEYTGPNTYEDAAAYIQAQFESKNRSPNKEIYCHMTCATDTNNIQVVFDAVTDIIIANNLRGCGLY
RGS16-Gao HTS – regulators of human RGS16-Galphao interaction | O15492+P09471 | bead-based flow cytometry RGS16-Galphao binding, fluorescence; actives lie on both sides | binding response (% of control), % at 10 µM | 0.38% of 220,000 active;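 further: Galphao activated by GDP with aluminum fluoride before binding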
Target sequence (O15492 whole entry, looked up): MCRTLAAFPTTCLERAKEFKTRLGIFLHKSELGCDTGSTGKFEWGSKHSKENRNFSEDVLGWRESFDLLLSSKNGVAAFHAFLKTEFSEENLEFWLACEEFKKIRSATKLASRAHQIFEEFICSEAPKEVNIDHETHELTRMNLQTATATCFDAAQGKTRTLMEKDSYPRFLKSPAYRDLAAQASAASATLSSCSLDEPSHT
Target sequence (P09471 whole entry, looked up): as the sequence (P09471 whole entry, looked up) above
GSH bead fluor – GSH bead compound fluorescence profile | fluorescence (KMESF) at 10 µM | 0.25% of 190,000 active | GSH beads flow cytometry, compound fluorescence 488/530 nm; hits give high values; in the data active means fluorescence above about 89;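 further: glutathione beads carrying GST-tagged Bcl family fusion proteins plus one bare bead set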
RGS4-Gao reg – human RGS4-Galphao interaction regulation; 0.33% of 220,000 active; binding response (% of control), % at 10 µM; Multiplexed bead flow cytometry, RGS4-Galphao binding; actives lie on both sides; P09471; AID 1415; in the data active means binding response below about 49% or above about 150%; inactive means in between;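 further: fluorescent Galphao activated with aluminum fluoride binding bead-coupled RGS4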
RGS8-Gao – human RGS8-Galphao interaction regulation | multiplexed bead flow cytometry, RGS8-Galphao binding; actives lie on both sides | response (percent of control binding), % at 10 µM | 0.34% of 220,000 active | AID 1423; in the data active means response below about 60% or above about 140%; inactive means in between;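 further: Galphao activated as the GDP aluminium fluoride complex binding bead-coupled RGS8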
RGS-Gao – regulators of human RGS4-Galphao interaction. AID 1504. multiplexed bead flow cytometry, RGS–Galpha-o binding. RGS4–Galpha-o binding response, % at 10 µM. shares compounds with RGS16-Gao HTS. 99% of 1,600 active;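 further: fluorescently labeled Galpha-o bound to GDP with aluminium fluoride binding biotinylated RGS beads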
Biotin-avidin – interferes with biotinylated probe binding to avidin beads; shares compounds with RGS16-Gao HTS; streptavidin beads, fluorescein-biotin binding, flow cytometry; inhibition, % at 10 µM; 1,700 tested, under 10 active;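 active means inhibition above 50%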;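 further: median green fluorescence of gated singlet beads compared with DMSO control wells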
RGS8-Gao single – confirmation of regulators of human RGS8-Galphao interaction | 3% of 1,700 active | bead-based flow cytometry RGS8-Galphao binding, fluorescence; actives lie on both sides | shares compounds with RGS16-Gao HTS | binding response (% of control), % at 10 µM; in the data active means binding response below about 72% or above about 130%; inactive means in between;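 further: Galphao activated as GDP AlF4 complex before binding bead RGS8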
RGS7-Gao confirm – confirmation of regulators of human RGS7-Galphao interaction | shares compounds with RGS16-Gao HTS | bead-based flow cytometry RGS7-Galphao binding; actives lie on both sides | response (percent of control binding), % at 10 µM | 7.8% of 1,700 active | AID 1837; in the data active means response below about 75% or above about 130%; inactive means in between;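 further: fluorescent Galphao activated with GDP and aluminum fluoride binding bead-coupled RGS7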
RGS16-Gao conf – RGS16-Galphao interaction regulation, single point confirmation; shares compounds with RGS16-Gao HTS; 4% of 1,700 active; AID 1838; response (% of control binding), % at 10 µM; bead-based flow cytometry, RGS16-Galphao binding; actives lie on both sides; in the data active means response below about 74% or above about 130%; inactive means in between;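 further: Galphao activated as the GDP aluminium fluoride complex binding bead-coupled RGS16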
RGS4-Gao confirm – confirmation of regulators of human RGS4-Galphao interaction; RGS4-Galphao binding, multiplexed bead flow cytometry; actives lie on both sides; AID 1840; binding response (% of control), % at 10 µM; shares compounds with RGS16-Gao HTS; 4% of 1,700 active; in the data active means binding response below about 74% or above about 130%; inactive means in between
RGS19-Gao conf – confirmation of regulators of human RGS19-Galphao interaction. shares compounds with RGS16-Gao HTS. bead-based flow cytometry RGS19-Galphao binding; actives lie on both sides. response (percent of control binding), % at 10 µM. 5% of 1,700 active. AID 1841; in the data active means response below about 50% or above about 160%; inactive means in between
Of the large screens only hits and unclear results are named; the others gave an inactive call (follow-up assays come after a bar, where shown); [ ] = remark or other dose. Unless noted, how the calls were made is not given here.

Cc1ccc(NC(=O)CCC(=O)NNC(=O)c2ccccc2Cl)c(C)c1	RGS7-Gao inconclusive
CCCCOCCCNC(=O)C1CCCCC1	RGS8-Gao 55 | RGS-Gao 84 | Biotin-avidin inactive | RGS8-Gao single inactive | RGS7-Gao confirm inactive | RGS16-Gao conf inactive | RGS4-Gao confirm inactive | RGS19-Gao conf inactive
CC(=O)N1CCN(c2ccc([N+](=O)[O-])c(-n3nc(C)cc3C)c2)CC1	RGS8-Gao 60 | RGS-Gao 79 | Biotin-avidin inactive | RGS8-Gao single inactive | RGS7-Gao confirm inactive | RGS16-Gao conf inactive | RGS4-Gao confirm inactive | RGS19-Gao conf inactive
O=C(CN1C(=O)C2C3CC(C(Br)C3Br)C2C1=O)Nc1ccc(C(=O)O)cc1 (configuration not stated)	RGS7-Gao inconclusive (no result: GSH bead fluor)
O=C(NCCOc1ccccc1)C(=O)c1c[nH]c2ccccc12	RGS7-Gao inconclusive (no result: GSH bead fluor)
CC(C)(C)c1ccc(NC(=O)COC(=O)C2=COCCO2)cc1	RGS16-Gao HTS -183 | RGS-Gao 117 | Biotin-avidin inactive | RGS8-Gao single inactive | RGS7-Gao confirm 60 | RGS16-Gao conf inactive | RGS4-Gao confirm 73 | RGS19-Gao conf inactive
CCc1cc(=O)oc2c(C)c(OCC(=O)N3CCCc4ccccc43)ccc12	RGS8-Gao 159[activator] | RGS-Gao 133 | Biotin-avidin inactive | RGS8-Gao single inactive | RGS7-Gao confirm inactive | RGS16-Gao conf inactive | RGS4-Gao confirm inactive | RGS19-Gao conf inactive
O=C(O)CC(NC(=O)c1cccc([N+](=O)[O-])c1)c1ccc2c(c1)OCO2 (configuration not stated)	none
Cc1ccc(OCC(=O)Nc2ccc(F)cc2)cc1C	none
O=C(Cn1nc2n(c1=O)-c1ccccc1SC2)N/N=C/c1cccs1	RGS7-Gao inconclusive (no result: GSH bead fluor)
CC(C)N(CC(N)=O)C(=O)c1sc2cc(F)ccc2c1Cl	none
O=S(=O)(Nc1ccccc1)c1ccc2c(c1)CCO2	RGS7-Gao inconclusive (no result: GSH bead fluor)
CC(C)(C)c1cc(C(=O)N/N=C/c2ccco2)n[nH]1	RGS16-Gao HTS 279[activator] | RGS-Gao 114 | Biotin-avidin inactive | RGS8-Gao single inactive | RGS7-Gao confirm inactive | RGS16-Gao conf inactive | RGS4-Gao confirm inactive | RGS19-Gao conf inactive
C#C[C@]1(O)CC[C@H]2[C@@H]3CCC4=C(CCC(=O)C4)[C@H]3CC[C@@]21C	none
CC(C)(C)NC(=O)NC(=O)COC(=O)c1cc[n+]([O-])cc1	Avidin fluor 207, RGS7-Gao 212.5[activator] | RGS-Gao 125.9 | Biotin-avidin inactive | RGS8-Gao single inactive | RGS7-Gao confirm inactive | RGS16-Gao conf inactive | RGS4-Gao confirm inactive | RGS19-Gao conf inactive
Cc1onc(-c2ccccc2)c1CNS(=O)(=O)c1ccccc1	RGS7-Gao inconclusive (no result: GSH bead fluor)
Cc1cc(C)nc(NC(=NCCc2c[nH]c3ccccc23)NC(=O)Nc2ccc(Cl)c(Cl)c2)n1	RGS16-Gao HTS 13.0 | RGS-Gao 107.8 | Biotin-avidin inactive | RGS8-Gao single inactive | RGS7-Gao confirm inactive | RGS16-Gao conf inactive | RGS4-Gao confirm inactive | RGS19-Gao conf inactive
CCOC(=O)c1[nH]ncc1CN1CCCC(C(=O)c2ccc(C(C)(C)C)cc2)C1 (configuration not stated)	RGS8-Gao 140[activator] | RGS-Gao 114 | Biotin-avidin inactive | RGS8-Gao single inactive | RGS7-Gao confirm inactive | RGS16-Gao conf inactive | RGS4-Gao confirm inactive | RGS19-Gao conf inactive
COc1ccccc1NC(=O)Nc1ccnn1Cc1cccs1	RGS7-Gao -20.5, RGS16-Gao HTS -55.2, RGS4-Gao reg -58.6, RGS8-Gao 6.0 | Biotin-avidin inactive | RGS8-Gao single inactive | RGS7-Gao confirm inactive | RGS16-Gao conf inactive | RGS4-Gao confirm inactive | RGS19-Gao conf inactive
Cc1nn(C)c(C)c1C1C(C#N)=C(N)Oc2n[nH]c(C)c21 (configuration not stated)	RGS16-Gao HTS 230[activator], RGS8-Gao 140[activator] | RGS-Gao 110 | Biotin-avidin inactive | RGS8-Gao single inactive | RGS7-Gao confirm inactive | RGS16-Gao conf inactive | RGS4-Gao confirm inactive | RGS19-Gao conf inactive
CCOC(=O)c1cc2sccc2n1CC(=O)N1CCCC1	Avidin fluor 48, RGS7-Gao 150[activator] | RGS-Gao 113 | Biotin-avidin inactive | RGS8-Gao single inactive | RGS7-Gao confirm inactive | RGS16-Gao conf inactive | RGS4-Gao confirm inactive | RGS19-Gao conf inactive
COc1cccc(C2C([N+](=O)[O-])=C(N)Oc3cc(C)oc(=O)c32)c1 (configuration not stated)	RGS7-Gao inconclusive (no result: GSH bead fluor)
CO/N=C/C(=N\Nc1ccc(OC)cc1)C(=O)c1ccc(F)cc1	RGS7-Gao 34.9, RGS4-Gao reg 40.2, RGS8-Gao 44.7 | Biotin-avidin inactive | RGS8-Gao single inactive | RGS7-Gao confirm inactive | RGS16-Gao conf inactive | RGS4-Gao confirm inactive | RGS19-Gao conf inactive
O=C(NCc1ccccc1C(F)(F)F)C1CC(c2ccc(C(F)(F)F)cc2)=NO1 (configuration not stated)	RGS7-Gao inconclusive (no result: GSH bead fluor)
CN1C(=O)C(O)(CC(=O)c2ccccc2O)c2cc(Br)ccc21 (configuration not stated)	RGS8-Gao 147.5[activator] | RGS-Gao 116.7 | Biotin-avidin inactive | RGS8-Gao single inactive | RGS7-Gao confirm inactive | RGS16-Gao conf inactive | RGS4-Gao confirm inactive | RGS19-Gao conf inactive
N#CCNc1ccc([N+](=O)[O-])cc1C#N	RGS7-Gao inconclusive (no result: GSH bead fluor)
CCC(=O)N1CCc2cc(Br)cc(S(=O)(=O)NCc3ccco3)c21	none
COc1ccccc1CN=C1NC(=O)C(CC(=O)Nc2ccc(C(C)=O)cc2)S1 (configuration not stated)	RGS7-Gao inconclusive (no result: GSH bead fluor)
COc1ccc(-c2csc(NC(=O)c3ccc(OCC(=O)N4CCOCC4)c(OC)c3)n2)cc1OC	RGS16-Gao HTS 18.4 | RGS-Gao 97.0 | Biotin-avidin inactive | RGS8-Gao single inactive | RGS7-Gao confirm inactive | RGS16-Gao conf inactive | RGS4-Gao confirm inactive | RGS19-Gao conf inactive
NC[C@@]12CCCC1C1CCC2C1 (some centres not stated)	none (no result: Avidin fluor, RGS7-Gao, RGS16-Gao HTS, RGS4-Gao reg, RGS8-Gao) | Biotin-avidin inactive | RGS8-Gao single inactive | RGS7-Gao confirm inactive | RGS16-Gao conf inactive | RGS4-Gao confirm inactive | RGS19-Gao conf inactive
